Measurements published in PubChem BioAssay (EPA / NIEHS).
The source made the active and inactive calls. Rule for the calls: active = hit-call score of the fitted dose curve at least 0.9, where 1 is the maximum; inactive = score below 0.9.

Columns and labels:
[1] = BSK_CASM3C_SRB: Viability Assessment in the BioMAP Diversity Plus: CASM3C Assay (AID 2283050); settings: primary human coronary artery smooth muscle cells;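 note: cells exposed to compound for 24 h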
[2] = read-out: Thrombomodulin, THBD (gene 7056); assay: BSK_CASM3C_Thrombomodulin: BioMAP Diversity Plus: CASM3C Assay for Thrombomodulin Biomarker Activity (AID 2283051); settings: primary human coronary artery smooth muscle cells; actives raise or lower the signal;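 note: thrombomodulin protein level measured by ELISA 24 h after dosing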
[3] = read-out: Tissue Factor, F3 (gene 2152); assay: BSK_CASM3C_TissueFactor: BioMAP Diversity Plus: CASM3C Assay for Tissue Factor Biomarker Activity (AID 2283052); settings: primary human coronary artery smooth muscle cells; actives raise or lower the signal;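 note: cell surface tissue factor protein level read by ELISA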
[4] = read-out: Interferon-gamma inducible Protein 10 (IP10), CXCL10 (gene 3627); assay: BSK_hDFCGF_IP10: BioMAP Diversity Plus: hDFCGF Assay for Interferon-gamma inducible Protein 10 (IP10) Biomarker Activity (AID 2283053); settings: primary human foreskin fibroblasts; actives raise or lower the signal
Outline: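 ELISA read-out of IP-10 (CXCL10) from primary human skin fibroblasts, 24 h after compound addition. Gain or loss of signal versus DMSO baseline, bidirectional curve fitting.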

[5] = read-out: Urokinase-type plasminogen activator receptor (uPAR), PLAUR (gene 5329); assay: BSK_CASM3C_uPAR: BioMAP Diversity Plus: CASM3C Assay for Urokinase-type plasminogen activator receptor (uPAR) Biomarker Activity (AID 2283054); settings: primary human coronary artery smooth muscle cells; actives raise or lower the signal;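 note: cell-surface uPAR protein level quantified by ELISA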
[6] = read-out: Vascular cell adhesion molecule 1 (VCAM1), VCAM1 (gene 7412); assay: BSK_CASM3C_VCAM1: BioMAP Diversity Plus: CASM3C Assay for Vascular cell adhesion molecule 1 (VCAM1) Biomarker Activity (AID 2283055); settings: primary human coronary artery smooth muscle cells; actives raise or lower the signal;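 note: VCAM-1 protein level quantified by ELISA on the cells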
[7] = read-out: Collagen III, COL3A1 (gene 1281); assay: BSK_hDFCGF_CollagenIII: BioMAP Diversity Plus: hDFCGF Assay for Collagen III Biomarker Activity (AID 2283056); settings: primary human foreskin fibroblasts; actives raise or lower the signal
Outline: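 Human foreskin fibroblast primary cultures sampled 24 h after dosing; Collagen III quantified by ELISA. Signal fitted bidirectionally against DMSO baseline.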

[8] = read-out: Interleukin-8 (IL8), CXCL8 (gene 3576); assay: BSK_hDFCGF_IL8: BioMAP Diversity Plus: hDFCGF Assay for Interleukin-8 (IL8) Biomarker Activity (AID 2283058); settings: primary human foreskin fibroblasts; actives raise or lower the signal
Outline: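 Primary human foreskin fibroblasts (hDFCGF system) dosed with chemical; IL-8 measured by ELISA 24 hours later. Bidirectional curve fitting relative to DMSO baseline; cytotoxicity tracked in parallel cultures by SRB total protein staining.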

[9] = BSK_hDFCGF_Proliferation: Cell Proliferation Assessment in the BioMAP Diversity Plus: hDFCGF Assay (AID 2283059); settings: primary human foreskin fibroblasts;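 note: curves fitted for both rise and fall of signal versus DMSO baseline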
Outline: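 Total protein read at 560 nm after 0.1% SRB staining of TCA-fixed human skin fibroblasts, […]. Activity is fitted in both directions relative to DMSO as baseline.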

[10] = read-out: Macrophage colony-stimulating factor (MCSF), CSF1 (gene 1435); assay: BSK_hDFCGF_MCSF: BioMAP Diversity Plus: hDFCGF Assay for Macrophage colony-stimulating factor (MCSF) Biomarker Activity (AID 2283060); settings: primary human foreskin fibroblasts; actives raise or lower the signal
Outline: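 Human foreskin fibroblast primary cultures; M-CSF measured by ELISA 24 hours after chemical dosing. Bidirectional fitting relative to DMSO, with overt cytotoxicity tracked by parallel SRB total-protein staining (0.1% SRB, 10% TCA fixation, 560 nm).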

[11] = BSK_hDFCGF_SRB: Viability Assessment in the BioMAP Diversity Plus: hDFCGF Assay (AID 2283061); settings: primary human foreskin fibroblasts;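 note: cells exposed to compound for 24 h before the read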
Outline: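 Human foreskin fibroblasts in 96-well plates were treated 24 h. Total protein was measured by 0.1% SRB staining after 10% TCA fixation, read at 560 nm. Data were fitted bidirectionally against DMSO.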

[12] = read-out: TIMP metallopeptidase inhibitor 1 (TIMP1), TIMP1 (gene 7076); assay: BSK_hDFCGF_TIMP1: BioMAP Diversity Plus: hDFCGF Assay for TIMP metallopeptidase inhibitor 1 (TIMP1) Biomarker Activity (AID 2283062); settings: primary human foreskin fibroblasts; actives raise or lower the signal
Outline: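 Human foreskin fibroblast primary cultures dosed for 24 h; secreted/surface TIMP-1 quantified by ELISA. Bidirectional curve fitting against DMSO baseline; cytotoxicity tracked in parallel cultures by SRB total-protein staining.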

[13] = read-out: Monokine induced gamma interferon (MIG), CXCL9 (gene 4283); assay: BSK_hDFCGF_MIG: BioMAP Diversity Plus: hDFCGF Assay for Monokine induced gamma interferon (MIG) Biomarker Activity (AID 2283063); settings: primary human foreskin fibroblasts; actives raise or lower the signal
Outline: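 MIG/CXCL9 measured by ELISA 24 h after dosing primary human skin fibroblasts. Activity fitted in both directions against DMSO controls. Cytotoxicity was checked in parallel cultures by SRB staining read at 560 nm.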

[14] = read-out: Matrix Metallopeptidase 1 (MMP1), MMP1 (gene 4312); assay: BSK_hDFCGF_MMP1: BioMAP Diversity Plus: hDFCGF Assay for Matrix Metallopeptidase 1 (MMP1) Biomarker Activity (AID 2283064); settings: primary human foreskin fibroblasts; actives raise or lower the signal
Outline: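 ELISA read-out of MMP1 from human foreskin fibroblasts (primary skin cells), 24 h post-dose. Gain or loss of signal was fitted bidirectionally versus DMSO negative control; cytotoxicity was checked by SRB in parallel cultures.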

[15] = read-out: Vascular cell adhesion molecule 1 (VCAM1), VCAM1 (gene 7412); assay: BSK_hDFCGF_VCAM1: BioMAP Diversity Plus: hDFCGF Assay for Vascular cell adhesion molecule 1 (VCAM1) Biomarker Activity (AID 2283065); settings: primary human foreskin fibroblasts; actives raise or lower the signal;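 for AC50: VCAM-1 protein level quantified by ELISA after 24 h chemical exposure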
Outline: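 Human foreskin fibroblast primary cells dosed with chemical, VCAM-1 measured by ELISA at 24 h. Bidirectional curve fitting relative to DMSO as negative control/baseline.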

[16] = read-out: Plasminogen activator inhibitor-1 (PAI1), SERPINE1 (gene 5054); assay: BSK_hDFCGF_PAI1: BioMAP Diversity Plus: hDFCGF Assay for Plasminogen activator inhibitor-1 (PAI1) Biomarker Activity (AID 2283066); settings: primary human foreskin fibroblasts; actives raise or lower the signal
Outline: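 ELISA readout of PAI-1 from primary human skin fibroblast cultures, 24 h after compound addition. Gain or loss of signal was fitted bidirectionally against DMSO baseline.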

[17] = read-out: Intercellular Adhesion Molecule 1 (ICAM1), ICAM1 (gene 3383); assay: BSK_KF3CT_ICAM1: BioMAP Diversity Plus: KF3CT Assay for Intercellular Adhesion Molecule 1 (ICAM1) Biomarker Activity (AID 2283067); settings: primary human keratinocytes with fibroblasts; actives raise or lower the signal
Outline: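 Human keratinocyte–foreskin fibroblast co-culture was treated for 24 h. Cell-surface ICAM-1 was quantified by ELISA, fitted bidirectionally relative to DMSO. Cytotoxicity was checked in parallel cultures by SRB total-protein staining.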

[18] = read-out: Interferon-gamma inducible Protein 10 (IP10), CXCL10 (gene 3627); assay: BSK_KF3CT_IP10: BioMAP Diversity Plus: KF3CT Assay for Interferon-gamma inducible Protein 10 (IP10) Biomarker Activity (AID 2283068); settings: primary human keratinocytes with fibroblasts; actives raise or lower the signal
Outline: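 Human keratinocyte plus foreskin fibroblast primary co-culture exposed to test chemical for 24 h; IP-10 measured by ELISA. Concentration-response fitted bidirectionally against DMSO control as baseline.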

[19] = BSK_KF3CT_SRB: Viability Assessment in the BioMAP Diversity Plus: KF3CT Assay (AID 2283069); settings: primary human keratinocytes with fibroblasts;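 note: total protein by sulforhodamine B staining as a cytotoxicity measure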
Outline: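 SRB read-out at 560 nm (0.1% stain, TCA-fixed cells) gauges overt cytotoxicity in a human skin keratinocyte–fibroblast co-culture 24 h post-dosing. Signal change was fitted bidirectionally relative to DMSO control.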

Measured: AC50

CCOC(=O)COc1cc(-n2ncc(C(F)(F)F)c(C)c2=O)c(F)cc1Cl
inactive: all assays above

COC(=O)CSc1cc(N=c2sc(=O)n3n2CCCC3)c(F)cc1Cl
inactive: all assays above

CCOC(=O)C(C)Oc1ccc(Oc2cnc3cc(Cl)ccc3n2)cc1 (stereo unspecified)
active: [9] 30.6 µM
not listed: [6]
inactive: all other assays above

CCNc1nc(N)nc(Cl)n1
inactive: all assays above

CCCCCCC(C)OC(=O)COc1nc(F)c(Cl)c(N)c1Cl (stereo unspecified)
inactive: [3] | [5] | [18]
active: [1] 35.3 µM | [2] 29.7 µM | [4] 13.5 µM | [6] 32.8 µM | [7] 20 µM | [8] 29.6 µM | [9] 6.82 µM | [10] 13.8 µM | [11] 14.9 µM | [12] 26 µM | [13] 15 µM | [14] 30.3 µM | [15] 13.4 µM | [16] 25.8 µM | [17] 31.4 µM | [19] 30.4 µM

OB(O)O
inactive: all assays above

COc1nc(C)nc(NC(=O)NS(=O)(=O)c2ccccc2OCCCl)n1
inactive: all assays above

CCC(C)OC(=O)N1CCCCC1CCO (stereo unspecified)
inactive: all assays above

CC(=O)S[C@@H]1CC2=CC(=O)CC[C@]2(C)[C@H]2CC[C@@]3(C)[C@@H](CC[C@@]34CCC(=O)O4)[C@H]12
active: [4] 29.9 µM | [6] 16.8 µM | [8] 30.6 µM | [9] 20 µM | [10] 10.6 µM | [11] 26.7 µM | [13] 31.2 µM | [14] 31.3 µM | [16] 10.3 µM | [18] 33.4 µM
inactive: [1] | [2] | [3] | [5] | [7] | [12] | [15] | [17] | [19]

C[C@]12C[C@H](O)[C@H]3[C@@H](CCC4=CC(=O)CC[C@@]43C)[C@@H]1CC[C@@H]2C(=O)CO
active: [14] 1.4 µM
not listed: [10]
inactive: all other assays above

COC(=O)c1cccc(C)c1S(=O)(=O)NC(=O)Nc1nc(OCC(F)(F)F)nc(N(C)C)n1
inactive: all assays above

COC(=O)c1ccccc1C(=O)O
active: [4] 31.5 µM | [12] 6.58 µM | [18] 10.4 µM
inactive: all other assays above
